The record followed here is PubChem BioAssay (NCI).

About 83,000 compounds went through this panel and 20% of them were active in at least one assay; those are over-represented in the sample as a whole.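 Compound tested at a single concentration for 48 hours in 96-well plates; a percent growth value below 10 was scored as active.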 Values without a mark were called inactive. Activity calls are given as the source filed them.

Among the test systems are HCT-15 colon; HT29 colon; SNB-75 CNS; SNB-19 CNS; PC-3 prostate; SK-MEL-5 melanoma; UACC-62 melanoma; LOX IMVI melanoma; SK-MEL-28 melanoma; SK-MEL-2 melanoma; EKVX NSCLC; SN12C renal; UO-31 renal; TK-10 renal; ACHN renal; CAKI-1 renal; A498 renal; CCRF-CEM leukemia; MOLT-4 leukemia.
Assay in all cases: NCI-60 one-dose screen, 48 h (100 = growth as untreated, 0 = no growth, -100 = all killed)
What all share (details): 10 µM unless noted

For the compound `C#CCOc1ccc(-c2csc(NC(=O)C=C)n2)cc1NS(=O)(=O)c1cccc2c(N(C)C)cccc12`, the growth with HCT-15 colon was -9.26% (active); with HT29 colon, 12.6%; in the experiment with SNB-75 CNS, 1.15% (active); with SNB-19 CNS, 71.2%; with PC-3 prostate, 53.6%; in the experiment with SK-MEL-5 melanoma it was 63.6%. Also, the growth is 37.1% in the experiment on UACC-62 melanoma; -91% (active) in the experiment with LOX IMVI melanoma; 14.9% in the experiment on SK-MEL-28 melanoma; 69.4% with SK-MEL-2 melanoma; 66.1% in the experiment with EKVX NSCLC; 31.2% with SN12C renal. The growth in the experiment on UO-31 renal is 21.9%; in the experiment on TK-10 renal it was 63%; in the experiment on ACHN renal, 9.85% (active); in the experiment on CAKI-1 renal, 36.2%; with A498 renal, 79.8%; in the experiment on CCRF-CEM leukemia it was 3.87% (active). The growth in the experiment with MOLT-4 leukemia was 1.79% (active).

For the compound `COC(=O)N1CCN(CCNCc2ccc(NC(=O)c3ccc(C)c(C#Cc4cnc5cccnn45)c3)cc2C(F)(F)F)CC1`, the growth in the experiment with HCT-15 colon was 6.88% (active); in the experiment on HT29 colon, 17.3%; in the experiment with SNB-75 CNS, 17.4%; in the experiment on SNB-19 CNS, 59.6%; in the experiment on PC-3 prostate, 25.5%; with SK-MEL-5 melanoma, -75.2% (active). The growth with UACC-62 melanoma is 39.3%; in the experiment on LOX IMVI melanoma, -79.5% (active); in the experiment on SK-MEL-28 melanoma, 12%; with SK-MEL-2 melanoma, 4.46% (active); with EKVX NSCLC it was 48.9%; in the experiment on SN12C renal it was 39.8%. For the same compound, the growth with UO-31 renal is 26.8%; in the experiment with TK-10 renal, 68.9%; in the experiment with ACHN renal it was 29.6%; in the experiment on CAKI-1 renal it was 20.2%; with A498 renal, 47.8%; in the experiment on CCRF-CEM leukemia it was 10.8%. Besides, in the experiment on MOLT-4 leukemia, the growth was 8.21% (active).

Regarding `CCc1cc2c(cc1Cl)nc1c(=O)[nH]c(=O)nc-1n2CCOCC(C)C`, the growth was 47.4% in the experiment with HCT-15 colon; 24.3% in the experiment on HT29 colon; 92.5% in the experiment with SNB-75 CNS; 85% in the experiment on SNB-19 CNS; 68.9% with PC-3 prostate; 34.4% with SK-MEL-5 melanoma. The growth in the experiment on UACC-62 melanoma was 72.1%; in the experiment with LOX IMVI melanoma, 49.8%; with SK-MEL-2 melanoma, 80.1%; in the experiment with EKVX NSCLC, 68.1%; with SN12C renal it was 57.4%; in the experiment with UO-31 renal it was 57.1%. For the same compound, the growth is 176% with TK-10 renal; 60% in the experiment on ACHN renal; 67.7% in the experiment with CAKI-1 renal; 76.4% with A498 renal; 77.6% in the experiment on CCRF-CEM leukemia; 64.1% in the experiment with MOLT-4 leukemia.

For `N#C/C(=C\c1ccc(-c2ccc(Cl)cc2)o1)C(=O)Nc1ncc(Cc2ccc(Br)cc2)s1`, the growth with HCT-15 colon is 15.3%; in the experiment with HT29 colon, 7.27% (active); with SNB-75 CNS, -18.1% (active); with SNB-19 CNS, 3.38% (active); in the experiment on PC-3 prostate it was 9.73% (active); with SK-MEL-5 melanoma, 51.9%. Moreover, the growth with UACC-62 melanoma was 1% (active); in the experiment with LOX IMVI melanoma it was -69.7% (active); with SK-MEL-28 melanoma it was 11%; in the experiment with SK-MEL-2 melanoma it was 83.1%; in the experiment on EKVX NSCLC, 19.6%; in the experiment with SN12C renal it was -29.9% (active). Further, the growth with UO-31 renal is 52.9%; with TK-10 renal it was -35.6% (active); with ACHN renal, -34.6% (active); in the experiment with CAKI-1 renal it was -7.28% (active); in the experiment on A498 renal, -25.5% (active); with CCRF-CEM leukemia, 34.8%. In addition, the growth in the experiment on MOLT-4 leukemia is 55.8%.

`O=C1[C@@H]2Cc3c([nH]c4ccccc34)[C@@H](c3ccc(Cl)cc3)N2C(=O)CN1C1CCN(Cc2c(F)cccc2F)CC1`: the growth with HCT-15 colon was 24.3%; with HT29 colon, -10.2% (active); in the experiment with SNB-75 CNS, 25.9%; with SNB-19 CNS it was 47.8%; in the experiment on PC-3 prostate it was 13.8%; in the experiment on SK-MEL-5 melanoma, 48.8%. The growth in the experiment on UACC-62 melanoma was 40.7%; with SK-MEL-28 melanoma, 64.8%; in the experiment with SK-MEL-2 melanoma it was 67.6%; with EKVX NSCLC, 40.1%; in the experiment with SN12C renal, 38.5%; in the experiment on UO-31 renal it was 24.2%. For the same compound, the growth in the experiment on TK-10 renal is 52.5%; in the experiment on ACHN renal, 28%; in the experiment on CAKI-1 renal it was 24.6%; in the experiment with A498 renal it was 60%; in the experiment on CCRF-CEM leukemia, 19.8%; in the experiment on MOLT-4 leukemia, 8.27% (active).

With `O=C(/C=C/c1cccc(F)c1)c1cccc(OCCCOc2cccc(C(=O)/C=C/c3cccc(F)c3)c2)c1`, the growth is 9.37% (active) with HCT-15 colon; 9.59% (active) with HT29 colon; 112% in the experiment on SNB-75 CNS; 65.1% in the experiment with SNB-19 CNS; 36.9% in the experiment with PC-3 prostate; 99.4% with SK-MEL-5 melanoma. For the same compound, the growth with UACC-62 melanoma is 81.3%; in the experiment with LOX IMVI melanoma, -37.9% (active); with SK-MEL-28 melanoma it was 106%; with SK-MEL-2 melanoma, 97.3%; in the experiment with EKVX NSCLC, 47.2%; with SN12C renal, 82%. The growth was 37.6% in the experiment with UO-31 renal; 114% in the experiment on TK-10 renal; 89.4% with ACHN renal; 90.4% with CAKI-1 renal; 90.8% with A498 renal; 36.8% with CCRF-CEM leukemia. Further, in the experiment with MOLT-4 leukemia, the growth was 56.3%.

For `Cn1cc(-c2nnc(N)nc2-c2c[nH]c3ccc(F)cc23)c2cc(Br)ccc21`, the growth was 16.9% with HCT-15 colon; 3.17% (active) with HT29 colon; 0.251% (active) in the experiment with SNB-75 CNS; 25.6% with SNB-19 CNS; 22.6% in the experiment with PC-3 prostate; 4.51% (active) in the experiment on SK-MEL-5 melanoma. The growth in the experiment with UACC-62 melanoma was 30.3%; with LOX IMVI melanoma it was 29%; with SK-MEL-2 melanoma, 11.8%; in the experiment on EKVX NSCLC, 27.7%; with SN12C renal, 38.1%; in the experiment with UO-31 renal, 41.3%. The growth in the experiment with TK-10 renal is 61.5%; in the experiment on ACHN renal, 40.6%; in the experiment with CAKI-1 renal, 28%; with A498 renal, 3.05% (active); in the experiment on CCRF-CEM leukemia it was -4.24% (active); in the experiment with MOLT-4 leukemia, -21.3% (active).

As for `CCCc1[nH]c(-c2cc(N)ccc2Cl)c2c1C(=O)CCCC2`, the growth in the experiment with HCT-15 colon was 90.6%; in the experiment on HT29 colon it was 104%; in the experiment on SNB-75 CNS it was 89.2%; in the experiment with SNB-19 CNS, 100%; in the experiment with PC-3 prostate, 85.6%; in the experiment with SK-MEL-5 melanoma it was 98.1%. The growth is 82.1% in the experiment on UACC-62 melanoma; 107% in the experiment on LOX IMVI melanoma; 102% with SK-MEL-28 melanoma; 95.5% with SK-MEL-2 melanoma; 90.3% in the experiment with EKVX NSCLC; 92.1% in the experiment on SN12C renal. Besides, the growth in the experiment with UO-31 renal is 78.3%; with TK-10 renal it was 107%; with ACHN renal, 107%; with CAKI-1 renal it was 76.3%; with A498 renal, 108%; in the experiment with CCRF-CEM leukemia, 96.2%. Also, the growth with MOLT-4 leukemia is 88.6%.
